“And” between values parts separate entries of the source, which are not always exact repeats. Equal entries are not always repeated. The campaign covered roughly 5,500 compounds. About 2,000 (36%) were called active. Roughly 18% stayed inconclusive and do not appear here. No stated cut-off is given here; in the data, active means normalized growth mostly below about 0.91 (no sharp cut-off); inconclusive means no clear call, values can overlap the other calls; inactive means mostly above about 0.92. The list shows a part of the results.
Assay: chemical genetic growth profiling, strain panel (AID 1159580);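 further: tested at 20 µM; growth read once vehicle control cultures reached saturation at 30 °C; 1 = growth at the plate median or of vehicle wells; lower values mean less growth of the strain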
Conditions: growth OD

Measured: normalized growth

NC1(C(=O)O)CC1
inactive: S. cerevisiae deletion strains, locus YJR075W, strain HOC1, active compounds read low 0.985 | S. cerevisiae deletion strains, locus YKL009W, strain mrt4, active compounds read low 1.03 | S. cerevisiae deletion strains, locus YKL068W, active compounds read low 1.01 | S. cerevisiae deletion strains, locus YKL085W, strain MDH1 (second series), active compounds read low 1.04 | S. cerevisiae deletion strains, locus YKL085W, strain MDH1, active compounds read low 1.04 | S. cerevisiae deletion strains, locus YKL160W, strain elf1, active compounds read low 1.04 | S. cerevisiae deletion strains, locus YKL190W, strain CNB1, active compounds read low 1.01 | S. cerevisiae deletion strains, locus YKR001C, strain vps1, active compounds read low 1.03 | S. cerevisiae deletion strains, locus YKR026C, strain gcn3, active compounds read low 1.03 | S. cerevisiae deletion strains, locus YKR091W, strain srl3, active compounds read low 1.03 | S. cerevisiae deletion strains, locus YLL001W, strain dnm1, active compounds read low 1.01 | S. cerevisiae deletion strains, locus YLL026W, active compounds read low 1.03 | S. cerevisiae deletion strains, locus YLL041C, strain sdh2, active compounds read low 1.02 | S. cerevisiae deletion strains, locus YLR027C, strain aat2, active compounds read low 1.02 | S. cerevisiae deletion strains, locus YLR039C, strain RIC1, active compounds read low 1.04 | S. cerevisiae deletion strains, locus YLR058C, strain SHM2, active compounds read low 1.01 | S. cerevisiae deletion strains, locus YLR102C, strain apc9, active compounds read low 1.01 | S. cerevisiae deletion strains, locus YLR113W, strain HOG1, active compounds read low 1.04 | S. cerevisiae deletion strains, locus YLR221C, strain rsa3, active compounds read low 1 | S. cerevisiae deletion strains, locus YLR258W, strain gsy2, active compounds read low 1.04 | S. cerevisiae deletion strains, locus YLR262C, strain YPT6 (second series), active compounds read low 1.03 | S. cerevisiae deletion strains, locus YLR262C, strain YPT6, active compounds read low 1.03 | S. cerevisiae deletion strains, locus YLR268W, strain sec22, active compounds read low 1.02 | S. cerevisiae deletion strains, locus YLR320W, strain mms22, active compounds read low 1.01 | S. cerevisiae deletion strains, locus YLR330W, strain CHS5, active compounds read low 1.01 | S. cerevisiae deletion strains, locus YLR342W, strain FKS1 (second series), active compounds read low 1.04 | S. cerevisiae deletion strains, locus YLR342W, strain FKS1, active compounds read low 1.03 | S. cerevisiae deletion strains, locus YLR357W, strain rsc2, active compounds read low 1.02 | S. cerevisiae deletion strains, locus YLR370C, strain arc18, active compounds read low 1.05 | S. cerevisiae deletion strains, locus YLR371W, strain rom2, active compounds read low 1.01 | S. cerevisiae deletion strains, locus YLR384C, strain iki3, active compounds read low 1.01 | S. cerevisiae deletion strains, locus YLR418C, strain cdc73, active compounds read low 1 | S. cerevisiae deletion strains, locus YML016C, strain PPZ1, active compounds read low 1.01 | S. cerevisiae deletion strains, locus YML032C, strain rad52, active compounds read low 1.04 | S. cerevisiae deletion strains, locus YML120C, strain ndi1, active compounds read low 1.01 | S. cerevisiae deletion strains, locus YML124C, strain tub3, active compounds read low 1.02 | S. cerevisiae deletion strains, locus YMR058W, strain fet3, active compounds read low 1.03 | S. cerevisiae deletion strains, locus YMR078C, strain ctf18, active compounds read low 1.03 | S. cerevisiae deletion strains, locus YMR125W, strain sto1, active compounds read low 1.03 | S. cerevisiae deletion strains, locus YMR129W, active compounds read low 1.02 | S. cerevisiae deletion strains, locus YMR205C, strain PFK2, active compounds read low 1.03 | S. cerevisiae deletion strains, locus YMR223W, strain ubp8, active compounds read low 1.03 | S. cerevisiae deletion strains, locus YMR231W, strain pep5, active compounds read low 1.03 | S. cerevisiae deletion strains, locus YMR263W, strain SAP30, active compounds read low 1.02 and 1 | S. cerevisiae deletion strains, locus YMR307W, strain GAS1, active compounds read low 0.989 | S. cerevisiae deletion strains, locus YNL067W, strain RPL9B, active compounds read low 1.02 | S. cerevisiae deletion strains, locus YNL071W, strain lat1, active compounds read low 1.03 | S. cerevisiae deletion strains, locus YNL128W, strain TEP1, active compounds read low 1.01 | S. cerevisiae deletion strains, locus YNL153C, strain GIM3, active compounds read low 1.02 and 0.995 | S. cerevisiae deletion strains, locus YNL175C, strain NOP13, active compounds read low 0.965 | S. cerevisiae deletion strains, locus YNL183C, strain NPR1, active compounds read low 0.964 | S. cerevisiae deletion strains, locus YNL197C, strain WHI3, active compounds read low 0.965 | S. cerevisiae deletion strains, locus YNL209W, strain ssb2, active compounds read low 1.04 | S. cerevisiae deletion strains, locus YNL224C, strain SQS1, active compounds read low 1.01 | S. cerevisiae deletion strains, locus YNL233W, strain BNI4, active compounds read low 1 | S. cerevisiae deletion strains, locus YNL248C, strain rpa49, active compounds read low 1.06 | S. cerevisiae deletion strains, locus YNL250W, strain rad50, active compounds read low 1.03 | S. cerevisiae deletion strains, locus YNL271C, strain bni1, active compounds read low 1.03 | S. cerevisiae deletion strains, locus YNL298W, strain CLA4, active compounds read low 1.03 | S. cerevisiae deletion strains, locus YNL307C, strain MCK1, active compounds read low 1.04 | S. cerevisiae deletion strains, locus YNL322C, strain KRE1 (second series), active compounds read low 1.02 | S. cerevisiae deletion strains, locus YNL322C, strain KRE1, active compounds read low 1.01 | S. cerevisiae deletion strains, locus YNR049C, strain mso1, active compounds read low 1.01 | S. cerevisiae deletion strains, locus YNR052C, strain pop2, active compounds read low 1.01 | S. cerevisiae deletion strains, locus YOL006C, strain TOP1, active compounds read low 1.05 | S. cerevisiae deletion strains, locus YOL012C, strain htz1 0.791 | S. cerevisiae deletion strains, locus YOL147C, strain pex11, active compounds read low 1 | S. cerevisiae deletion strains, locus YOR001W, strain rrp6, active compounds read low 1.01 | S. cerevisiae deletion strains, locus YOR061W, strain CKA2, active compounds read low 1.01 | S. cerevisiae deletion strains, locus YOR069W, strain VPS5, active compounds read low 1 | S. cerevisiae deletion strains, locus YOR070C, strain gyp1, active compounds read low 1.02 | S. cerevisiae deletion strains, locus YOR080W, strain dia2, active compounds read low 1.02 | S. cerevisiae deletion strains, locus YOR083W, strain WHI5 (second series), active compounds read low 0.956 | S. cerevisiae deletion strains, locus YOR083W, strain WHI5, active compounds read low 1.04 | S. cerevisiae deletion strains, locus YOR106W, strain vam3, active compounds read low 1.04 | S. cerevisiae deletion strains, locus YOR136W, strain idh2, active compounds read low 1.02 | S. cerevisiae deletion strains, locus YOR144C, strain elg1, active compounds read low 1.02 | S. cerevisiae deletion strains, locus YOR184W, strain ser1, active compounds read low 1.05 | S. cerevisiae deletion strains, locus YOR231W, strain MKK1, active compounds read low 1.03 | S. cerevisiae deletion strains, locus YOR265W, strain rbl2, active compounds read low 1.03 | S. cerevisiae deletion strains, locus YOR270C, strain vph1, active compounds read low 1.1 | S. cerevisiae deletion strains, locus YOR290C, strain snf2, active compounds read low 1.06 | S. cerevisiae deletion strains, locus YOR316C, strain cot1, active compounds read low 1.01 | S. cerevisiae deletion strains, locus YPL051W, strain arl3, active compounds read low 1.04 | S. cerevisiae deletion strains, locus YPL055C, strain LGE1, active compounds read low 1 | S. cerevisiae deletion strains, locus YPL078C, strain atp4, active compounds read low 1.05 | S. cerevisiae deletion strains, locus YPL106C, strain sse1, active compounds read low 1.03 | S. cerevisiae deletion strains, locus YPL240C, strain hsp82, active compounds read low 1.02 | S. cerevisiae deletion strains, locus YPL241C, strain CIN2, active compounds read low 0.999 and 0.995 | S. cerevisiae deletion strains, locus YPL256C, strain CLN2, active compounds read low 1 | S. cerevisiae deletion strains, locus YPR119W, strain clb2, active compounds read low 1 | S. cerevisiae deletion strains, locus YPR141C, strain kar3, active compounds read low 1.02 | S. cerevisiae deletion strains, locus YPR163C, strain tif3, active compounds read low 1.03 | S. cerevisiae deletion strains, locus YPR167C, strain met16, active compounds read low 1.02 | S. cerevisiae deletion strains, strain wtn01, active compounds read low 1.02 | S. cerevisiae strains, strain wild type, active compounds read low 1.01
